# Measured values reported in PubChem BioAssay.
# A number with no mark means an inactive call. How the calls were made is not given here. Positions of bridges follow the written chain, without caps; N, C: chain ends. Non-standard residues stand in square brackets, D forms with d. Residues, ends and D or L forms follow the SMILES beside them. *: point of attachment. Octanoyl(6-Me) = CCC(C)CCCCC(=O)*; Dab = NCC[CH](N)C(=O)O
# Tested on: Aerobactin synthetase IucA (Klebsiella pneumoniae hvKP1)
# Assay: Biochemical IucA enzyme inhibition primary screen of the Spectrum library (AID 1346200);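 further: 100% = wells without compound and 0% = wells lacking enzyme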
# Conditions: malachite green pyrophosphate, A620, at 8 µM, hits give low values
row,Structure (SMILES),activity remaining [%]
1,OCc1c[nH]c2ccccc12,118
2,CCOC(=O)[C@H](CCc1ccccc1)N[C@@H](C)C(=O)N1CCC[C@H]1C(=O)O,113
3,Cc1ccc(C(C)C)cc2c(C)ccc1-2,121
4,CCC(C)CCCCC(=O)NC(CCN)C(=O)NC(C(=O)NC(CCN)C(=O)NC1CCNC(=O)C(C(C)O)NC(=O)C(CCN)NC(=O)C(CCN)NC(=O)C(CC(C)C)NC(=O)C(Cc2ccccc2)NC(=O)C(CCN)NC1=O)C(C)O (stereo not given) ({Octanoyl(6-Me)}-[Dab]T[Dab][Dab][Dab]FL[Dab][Dab]T; lactam 4-C; configuration not given here),121
5,CCCCC(=O)O[C@]1(C(=O)CO)[C@@H](C)CC2C3CCC4=CC(=O)C=C[C@]4(C)[C@@]3(F)C(O)C[C@@]21C (stereo not given in full),121
6,CC(=O)Oc1c2c(c3c(c1CC=C(C)C)O[C@]14C(=C[C@@H]5CC1C(C)(C)OC4(C/C=C(\C)C(=O)O)C5=O)C3=O)OC(C)(CCC=C(C)C)C=C2 (stereo not given in full),112
7,CC[C@]12CCCN3CCc4c(n(c5ccccc45)C(=O)C1)[C@@H]32,101
8,CC(=O)OC1CCC2(O)CC1(C)CCC1C2CC1(C)C (stereo not given),107
9,C[C@H]1[C@H](C)CC[C@]2(C(=O)O)CC[C@]3(C)C(=CCC4[C@@]5(C)C[C@@H](O)[C@H](O)[C@@](C)(CO)C5CC[C@]43C)[C@H]12 (stereo not given in full),102
10,CN(C)CCCO[C@H]1[C@@H](C(O)CO)OC2OC(C)(C)O[C@@H]21 (stereo not given in full),95
